Tb PYK inh – qHTS of Trypanosoma Brucei Inhibitors | TbPYK enzyme, Kinase-Glo Plus ATP luminescence, 45 min | Potency, µM (titrated, usually from 76.8 µM), without a hit: at the top dose activity, negative = inhibition, hits mostly inhibitors | AID 624173, 2012 | actives 0.12% (n = 410,000); further: on the % scale 0 is the no-effect control and ±100 the full control effect; nearly all actives have a fitted effect of over 50% in size
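ADP (130 uM final) triggers the TbPYK reaction after compound addition; incubation is 45 min at room temperature. Kinase-Glo Plus is then added and luminescence imaged. Normalized data are fitted to concentration-effect curves.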
Sm TGR block – qHTS Assay for the Inhibitors of Schistosoma Mansoni Peroxiredoxins | actives 3% (n = 360,000) | purified TGR, DTNB reduction, TNB absorbance 405 nm | Potency, µM (highest dose often 114 µM), inactives show at the top dose activity change, negative = inhibition, usual class: inhibitors | AID 485364, 2010 | Schistosoma mansoni thioredoxin glutathione reductase (TGR), Q962Y6; further: on the % scale 0 is the no-effect control and ±100 the full control effect; nearly all actives have a fitted effect of over 60% in size
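TGR 20 nM + NADPH 100 uM (dispensed conc.), cpd preinc 15 min RT; start with NADPH (500 uM addition) then DTNB (15 mM addition). Kinetic TNB absorbance, 405 nm filter. Four-parameter Hill fit across titration.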
RE007 growth inh – qHTS Assay for Inhibitors of the HIV-1 protein Vpr. S. pombe RE007 Vpr strain, BacTiter-Glo ATP luminescence, 24 h. AID 651644, 2012. actives 0.21% (n = 360,000). Potency, µM (highest dose often 92.2 µM), for inactives: at the highest dose activity change, negative = less growth, most hits filed as inhibitors; active means well fitted falling curve with a large enough effect; inconclusive means small, poorly fitted or top-dose-only effect; inactive means no such curve, though single readings can be large or run the other way; further: on the % scale 0 is the no-effect control and ±100 the full control effect; nearly all actives have a fitted effect of over 50% in size
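Fission yeast RE007 carrying one integrated HIV-1 vpr copy, seeded at OD 0.01 in PMG+AL medium with 23 nL pinned compound. Grown 24 h at 30 degrees; viability read by BacTiter-Glo luminescence after 5 min.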
LmPK inhibitor – qHTS Assay for Inhibitors of Leishmania Mexicana Pyruvate Kinase (LmPK) | actives 0.37% (n = 290,000) | Potency, µM (top dose mostly 57.5 µM), for the others: top-dose activity change, negative = inhibition, usual class: inhibitors | AID 1721, 2009 | Q27686 | purified LmPK, Kinase-Glo ATP luminescence, 1 h; further: on the % scale 0 is the no-effect control and ±100 the full control effect
Target sequence (Q27686 whole entry, looked up): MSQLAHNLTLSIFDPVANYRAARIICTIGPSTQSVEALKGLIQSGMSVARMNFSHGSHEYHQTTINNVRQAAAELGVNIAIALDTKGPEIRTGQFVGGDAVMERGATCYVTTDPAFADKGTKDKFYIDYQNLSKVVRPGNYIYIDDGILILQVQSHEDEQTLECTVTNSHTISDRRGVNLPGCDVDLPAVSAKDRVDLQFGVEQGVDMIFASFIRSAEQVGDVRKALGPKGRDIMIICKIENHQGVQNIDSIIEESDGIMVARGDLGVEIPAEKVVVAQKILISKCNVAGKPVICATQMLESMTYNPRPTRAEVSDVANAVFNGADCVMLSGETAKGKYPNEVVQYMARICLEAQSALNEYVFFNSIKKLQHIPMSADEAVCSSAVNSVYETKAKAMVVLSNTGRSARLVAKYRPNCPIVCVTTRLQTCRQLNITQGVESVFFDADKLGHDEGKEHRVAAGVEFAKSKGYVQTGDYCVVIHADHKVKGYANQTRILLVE
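qHTS format; LmPK 0.1 nM; substrates PEP 0.5 mM and ADP 0.1 mM. One-hour room-temperature incubation, then coupled luciferase luminescence; 0.5 nM enzyme wells mark activation.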
NS1 inh – qHTS Assay for Inhibitors of Influenza NS1 Protein Function | AID 2326, 2010 | actives 0.4% (n = 270,000) | Potency, µM (top dose mostly 46.1 µM), for the others: top-dose activity, positive = more growth; calls by dose curve; further: actives are rising curves; nearly all actives have a fitted effect of over 50% in size
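OD600 was taken as the measure of yeast growth restored by compound in an NS1-expressing S. cerevisiae strain. Cells had been washed out of glucose medium and diluted 1:100 into galactose -URA medium, pH 6.0.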
FBPA Giardia inh – qHTS Assay for Inhibitors of Fructose-1,6-bisphosphate Aldolase from Giardia Lamblia; A8B2U2; purified Giardia FBPA; Potency, µM (series often up to 59.6 µM), without a hit: at the top dose activity, negative = inhibition, actives largely listed as inhibitors; actives 0.71% (n = 290,000); AID 2451, 2010; further: on the % scale 0 is the no-effect control and ±100 the full control effect; nearly all actives have a fitted effect of over 55% in size
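Giardia FBPA (40 nM reagent) was preincubated 10 min at RT with compound (up to 57.5 uM final), then substrate plus GAPDH/TPI/NAD/arsenate coupling system with diaphorase/resazurin was added; resorufin fluorescence (525/598 nm) was read after 20 min.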
* = called active by the depositor; u = inconclusive; x = not tested or not shown; [ ] = another dose, or the depositor's remark. An excerpt weighted towards active compounds, which were near 3.5% of everything screened. Unless noted, the call rests on the fitted dose curve; in most records, active means well fitted curve in the direction sought with a large enough effect; inconclusive means small, poorly fitted or top-dose-only effect, or another doubt; inactive means no such curve, though single readings can be large; an effect the other way counts as inactive or inconclusive. Potency means the concentration at half of the fitted maximal effect.

SMILES	Tb PYK inh	Sm TGR block	RE007 growth inh	LmPK inhibitor	NS1 inh	FBPA Giardia inh
O=C(O)/C=C/C(=O)Nc1ccccc1SC(F)(F)F	-4.9%	8.91µM*	-21.7%	-15.0%	8.5%	6.9%
COc1ccc(OC)c(NC(=O)c2nc3ccccc3s2)c1	-0.7%	-1.1%	-5.1%	1.1%	x	0.4%
O=Cc1ccc(-c2nc3ccccc3s2)o1	-12.6%	x	-10.0%	15.8µM*	-35.0%	-1.8%
O=C(NCc1ccccc1)c1nc(S(=O)(=O)Cc2ccc(F)cc2)ncc1Cl	0.8%	5.01µM*	x	x	x	x
O=S(=O)(c1ccc(Br)s1)N1CCN(c2ccc(F)cc2)CC1	-4.8%	25.1µM*	4.8%	1.5%	-1.7%	-13.0%
COc1ccc(/C(O)=C2/C(=O)C(=O)N(Cc3ccco3)C2c2cccs2)cc1 (stereo not drawn)	3.0%	1.8%	4.5%	5.2%	7.1%	u
CCOC(=O)CC(=O)CSc1nc2c(c(-c3cccs3)c1C#N)CCC2	0.1%	-0.1%	-5.3%	2.5%	18.5%	10.4%
COC(=O)CCCC1=CC2=CC(=O)C(C)(OC(=O)c3cccs3)C(=O)C2=CN1Cc1ccccc1 (stereo not drawn)	1.3%	-3.0%	-13.8%	-2.1%[11.5 µM]	u	u
CCC(CC)c1nn2c(=O)cc(COc3ccc(NC(=O)c4cccc(C)c4)cc3)nc2s1	11.8%	-2.9%	x	x	x	x
COc1cc(NC(=O)C2Cc3ccccc3N2C(=O)c2ccccc2)cc(OC)c1 (stereo not drawn)	1.3%	5.7%	x	x	x	x
COc1cccc2cc(C(=O)C3=C(O)C(=O)N(CCN4CCOCC4)C3c3ccc(Cl)cc3)oc12 (stereo not drawn)	-8.3%	39.8µM*	-0.4%	1.6%	7.8%	3.0%
COc1ccccc1Cn1ccn(Cc2ccc(C)cc2)c(=O)c1=O	-5.1%	0.1%	x	x	x	x
Oc1ccc(/C=N/Nc2nccnc2Cl)c(O)c1	u	-9.0%	-17.5%	12.6µM*	-99.3%	-4.1%
COc1ccc(C(=O)CN2CCN(c3cc(C)nc4ccccc34)CC2)cc1	0.2%	20µM*	-10.4%	0.1%	4.7%	-4.1%
CCOc1cc(NC(=S)NCCCN2CCOCC2)c(OCC)cc1NC(=O)c1ccco1	-9.0%	35.5µM*	3.0%	2.6%	-2.1%	-18.2%
Cc1cc2nc3c(=O)[nH]c(=O)[nH]c3nc2c([N+](=O)[O-])c1N	-7.4%	-27.2%	-15.5%	2.8%	x	5µM*
COc1ccc(-c2nc(CSCC(=O)NCCc3ccccc3)c(C)o2)cc1	4.2%	u	x	x	x	x
O=C(Nc1nc2n(n1)C(c1ccccc1)C=C(c1ccc(Cl)cc1)N2)c1ccco1 (stereo not drawn)	2.8%	14.1µM*	x	x	x	x
Cc1ccc(N2C(=O)/C(=C/c3ccco3)SC2=S)cc1	8.2%	-12.5%	-11.4%	3.5%	10.4%	-22.6%
O[C@@H]1CCN2Cc3ccccc3N=C12	x	x	x	x	x	-19.2%
CC(/C=N/n1c(-c2ccncc2)n[nH]c1=S)=C\c1ccco1	u	31.6µM*	-3.0%	2.5%	4.3%	-7.7%
CC(=O)c1ccc(NC(=O)CSc2nc(-c3ccccc3C)nc3c2c(=O)n(C)c(=O)n3C)cc1	3.9%	50.1µM*	x	x	x	x
COc1ccccc1/C=C\C=N\n1c(-c2ccc(Cl)cc2Cl)n[nH]c1=S	-16.4%	-1.7%	11.4%	-2.8%	13.4%	17.4%
CCN(C(=O)Cn1c(SCc2ccccc2F)nc2cccnc21)c1ccccc1	3.1%	-9.0%	x	x	x	x
Cc1c(C(=O)N2CCOCC2)sc(NC(=O)c2ccc([N+](=O)[O-])cc2)c1C#N	-4.5%	-0.8%	1.1%	-8.9%	0.9%	6.7%
CNC(=O)c1cc2ccccc2o1	4.6%	2.3%	-3.7%	-0.5%	11.7%	1.2%

Screening results from PubChem BioAssay.
